Values joined by “and” are separate entries in the source; they are usually repeats but may differ in a detail not shown here. Equal entries are not always repeated. Compounds without any hit were thinned out: in the full panel of roughly 83,000, 20% have a hit.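 Single-dose data. Exposure time 48 hours. Values below 10 considered active.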 Active and inactive are the calls of the source.

Data on 40 compounds can be found in PubChem BioAssay (NCI).

This assay relates to MDA-MB-468 breast. Briefly: NCI-60 one-dose screen, 48 h (100 = growth as untreated, 0 = no growth, -100 = all killed). As to conditions: 10 µM unless noted.
Consider `COc1cc(C(=O)c2c(-c3ccccc3)oc3c(OC)cccc23)cc(OC)c1OC`, for which the growth was 18.4% (inactive).
The figure for `Cn1cc(-c2cc(N)n3nc(-c4cn(C)c5ccc(Br)cc45)cc3n2)c2cc(Br)ccc21` is 97.9% (inactive); for `COc1cc(/C=C/c2ccnc3ccccc23)cc(OC)c1OC` it is -8% (active); for `CC(C)(C)NC/C(=C\c1ccccc1)C(=O)c1ccccc1` it is -50.5% (active).
The result for `c1ccc(Cn2cc3c(c2-c2ccccc2)CCc2cnoc2-3)cc1` reads 66.5% (inactive); that for `O=C(CC(=O)c1ccccc1O)c1ccccc1`, 71.9% (inactive).
The result for `C=C(C)[C@@H]1C[C@@H]2Cc3ccc(Cl)c(C)c3N1O2` reads 96.3% (inactive); that for `Cc1ccc(C(=O)Cc2ccccc2)c(O)c1`, 117% (inactive).
As for `COc1cc(/C=C/C(=O)c2ccccc2)ccc1Oc1nc(NCCO)nc(N2CCOCC2)n1`, the growth was 103% (inactive).
The figure for `COc1ccc(C(=O)N2NC(=O)/C(=C/c3ccccc3F)N=C2c2ccccc2)cc1` is 105% (inactive); for `CC1=C[C@H]2c3c(c(O)c(O)c4oc5cc(O)ccc5c(=O)c34)[C@H](c3cc(O)c(O)c4oc5cc(O)ccc5c(=O)c34)[C@H]2C(C)(C)C1` it is 34.3% (inactive); for `CC(=O)Oc1ccc(CCN2C(=O)CSC2=S)cc1` it is -12.9% (active).
The figure for `COc1ccc(-c2nc3sccn3c2-c2cc(-c3cc(OC)c(OC)c(OC)c3)on2)cc1` is 100% (inactive); for `O=C1C(Cl)=C(Nc2ccccn2)C(=O)c2ccccc21` it is 37.1% (inactive).
As to `COc1cc2c(c(OC)c1OC)-c1ccc(N)c(=O)cc1[C@@H](NC(C)=O)CC2`, the growth is 0.226% (active).
The figure for `O=C(CSc1nc2c(n1Nc1ccccc1)-c1ccccc1SC2)Nc1nc(-c2ccc(Cl)cc2)cs1` is 59.1% (inactive); for `O=C(Nc1ccccc1)c1sc(-c2cccc(C(F)(F)F)c2)cc1O` it is 92.3% (inactive); for `NS(=O)(=O)c1ccc(N=Nc2c(O)n(Cc3ccccc3)c3ccc(Cl)cc23)cc1` it is 83.3% (inactive).
The figure for `O=C1C[C@H](Sc2nc(-c3ccc(F)cc3)cc(C(F)(F)F)n2)[C@H]2CO[C@@H]1O2` is 71.4% (inactive); for `CN1CCN(CCCN2c3ccccc3Sc3ccc(C(F)(F)F)cc32)CC1` it is -2.21% (active); for `N/C(=N\OC(=O)c1ccccc1)C(C(=O)NOC(=O)c1ccccc1)C1CCCCC1` (stereo not given) it is 80.8% (inactive).
The figure for `NS(=O)(=O)OCC1OC(n2cnc3cncnc32)C(O)C1O` (stereo not given) is 5.51% [0.1 µM] (active) and -18.9% [0.1 µM] (active); for `NC(=O)c1ccc(N=C(N)N=C(N)N)cc1` it is 84.5% (inactive).
Take `CN1CCN(CCCOc2ccc3nc(Nc4ccc(C(F)(F)F)c(Cl)c4)ccc3c2)CC1`: the growth was 30% (inactive).
The figure for `NCCNc1nc2ccccc2c2c(=O)c3cc(F)cc(Cl)c3sc12` is -12.5% (active).
The figure for `CCOC(=O)c1cc(C(=O)c2cc(OC)c(OC)c(OC)c2)n2ncccc12` is -11.5% (active); for `CNCCCNc1nc2ccccc2c2c(=O)c3cc(OC)ccc3sc12` it is 24.8% (inactive); for `Cc1cc(N2CCSCC2)nc(NC2CCCC(Nc3ccnc4cc(Cl)ccc34)C2)n1` (stereo not given) it is -43.7% (active).
The result for `O=C1OC(c2ccc(Cl)c(Cl)c2)=C/C1=C/c1cccc([N+](=O)[O-])c1` reads 92.3% (inactive); that for `Cc1ccc(NC(=O)Cc2ccc(/C=C/C(=O)c3ncc[nH]3)cc2)cc1`, -0.436% (active).
`CC(=O)OC[C@H]1OC(Sc2sc(C(=O)c3ccc(Br)cc3)c(N)c2-c2nc3ccccc3s2)[C@H](OC(C)=O)[C@@H](OC(C)=O)[C@@H]1OC(C)=O` (stereo not given in full): the growth was 71.5% (inactive).
The result for `COc1ccc2c(c1)C(=O)/C(=C/c1ccc([N+](=O)[O-])o1)O2` reads -49.4% (active); that for `CCNCCCn1c2c(c3ccc(F)cc3c1=O)C(=O)c1cc(OC)cnc1-2`, -75.7% (active).
The result for `COc1cccc(C(c2cc3c(cc2O)OCO3)N2CCOCC2)c1OC` (stereo not given) reads 90.6% (inactive); that for `COC(=O)/C=C1/SC(=Nc2ccc([N+](=O)[O-])cc2)N(CCc2c[nH]c3ccc(O)cc23)C1=O`, 56.8% (inactive).
The figure for `N#Cc1c(N2CCNCC2)nc2sc3cc(Cl)c(Cl)cc3n2c1=N` is 90.2% (inactive); for `CCC(CO)Nc1nc2ccc(Cl)cc2c2ccccc12` (stereo not given) it is 33% (inactive); for `Cc1cc(N)ccc1-c1ccc(N)cc1C` it is 97.5% (inactive).
Consider `O=C1C(=O)N(CCCCn2cc(-c3ccccc3)nn2)c2ccccc21`, for which the growth is 125% (inactive).
In the case of `c1ccc(-c2cc3n4c(-c5ccccc5)nn(-c5ccccc5)c4cnc-3n2)cc1`, the growth was 70.2% (inactive).
